The values that follow come from PubChem BioAssay.

A short description of assay [1]: compounds binding Alexa647 anti-His antibody – biochemical, small-molecule microarray, 635 nm fluorescence, artefact control for SMM control protein annotation, primary screen (AID 1128).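 Note: score merges feature fluorescence with signal-to-noise for each printed compound spot.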 The following applies: higher = more signal.
Assay [2] deals with Human papillomavirus type 1a E7 protein (residues 1-88). Kind of assay: HPV1a E7 small-molecule binders, primary screen, biochemical, small-molecule microarray, residues 1-88, 635 nm (AID 1129). The conditions noted are these: small-molecule microarray binding, fluorescence 635 nm; higher = more signal.
The target of assay [3] is Focal adhesion kinase 1 (Homo sapiens) (UniProt Q05397). Kind of assay: PTK2 protein binding on printed compound slides – biochemical, small-molecule microarray, 635/667 nm fluorescence, BSA, DTT, primary screen (AID 1130).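 Note: composite of spot emission at 667 nm and signal to noise over triplicate slides.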 The conditions noted are these: 635 nm fluorescence, higher = more signal.
Assay [4] deals with Fibrinogen (Alexa647-labelled). Briefly: Alexa647-fibrinogen binding to printed small molecules – biochemical, small-molecule microarray, 635/667 nm fluorescence, artefact control for SMM control-protein annotation, profiling panel (AID 1131).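 Note: z-score merges 667 nm fluorescence with per-spot signal-to-noise over triplicate slides.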 The following applies: fibrinogen-A647 binding fluorescence, higher = more signal.
Assay [5] deals with Follistatin (Homo sapiens) (UniProt P19883). Briefly: FST protein binding to printed compounds – biochemical, small-molecule microarray, 635/667 nm fluorescence, primary screen (AID 1132). The following applies: 635 nm fluorescence, higher = more signal.
Assay [6] deals with Fibroblast growth factor 2 (Homo sapiens) (UniProt P09038). Briefly: basic fibroblast growth factor binding to printed compounds – biochemical, small-molecule microarray, 635/667 nm fluorescence, primary screen (AID 1133). The conditions noted are these: FGF2, fluorescence 635/667, higher = more signal.
Assay [7] is described as follows: JC-1 mitochondrial potential readout, lung cancer cells – cell-based, A549, JC-1 fluorescence, basal, 24 h, 100 nL, profiling panel (AID 1138).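 Note: A549 lung adenocarcinoma cells under basal conditions with no added stimulus; test concentration not given here.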 The following applies: higher = more signal.
Assay [8] concerns Lefty1. Briefly: Lefty1 protein binding to printed compounds – biochemical, small-molecule microarray, 635/667 nm fluorescence, primary screen (AID 1139). The conditions noted are these: fluorescence 635/667, higher = more signal.
Assay [9] relates to wheat germ agglutinin (Triticum aestivum), Alexa647-labelled. Briefly: Alexa647-WGA lectin binding to printed small molecules – biochemical, small-molecule microarray, 635/667 nm fluorescence, artefact control for SMM control-protein annotation, profiling panel (AID 1140).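 Note: score merges 667 nm feature emission with signal to noise over triplicate slides.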 The conditions noted are these: WGA-A647 binding, 635 nm fluorescence, higher = more signal.
In assay [10] the target is Luciferin 4-monooxygenase (Photinus pyralis) (UniProt P08659). Kind of assay: inhibition of purified Photinus pyralis luciferase – biochemical, luminescence, purified enzyme, 2006 set, primary screen (AID 1141).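 Note: cell-free assay with purified firefly luciferase at 100 ng per well in PBS; test concentration not given here.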 The conditions noted are these: purified firefly luciferase, SteadyGlo luminescence, 30 min; higher = more signal, called active from +8 up or from −8 down.
Assay [11] relates to Wnt5a (protein binding on small-molecule microarray). Kind of assay: small molecules binding Wnt5a protein – biophysical, small-molecule microarray, 635/667 nm fluorescence, primary screen (AID 1142).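 Note: fluorescence read at 667 nm with signal to noise per printed feature.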 The conditions noted are these: 635 nm fluorescence, higher = more signal.
Assay [12] in a line: ATP-based viability of Huh7 replicon cells – cell-based, CellTiter-Glo luminescence, basal, 48 h, cytotoxicity control for HCV replication inhibitor project, primary screen (AID 1143).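 Note: Huh7 hepatoma cells carrying a hepatitis C replication reporter with no stimulus; test concentration not given here.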 The conditions noted are these: higher = more signal, called active from +8 up or from −8 down. A general note: In antiviral work, replicon cells carry a viral genome segment that copies itself.

Assay [13] in a line: Pseudomonas biofilm growth suppression – PAO1 strain, BacTiter-Glo luminescence, LB-PBS, primary screen (AID 1144). The following applies: P. aeruginosa PAO1 biofilm, 12 h, higher = more signal.
Assay [14] in a line: basal CRE-LacZ reporter activity in PC12 – cell-based, unstimulated, primary screen (AID 1145). The following applies: no forskolin, luminescence, 4.5 h, higher = more signal, called active from +8 up or from −8 down.
A short description of assay [15]: forskolin-driven CRE-LacZ activity in PC12 – cell-based, CRE-LacZ reporter, forskolin-stimulated, primary screen (AID 1146).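 Note: PC12 cells with 6xCRE LacZ reporter stimulated by forskolin 10 µM; beta-galactosidase reporter signal reflecting CREB driven transcription.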 The conditions noted are these: luminescence, 4.5 h, higher = more signal, called active from +8 up or from −8 down.
Assay [16] concerns the target Streptavidin (Streptomyces avidinii) (UniProt P22629). Kind of assay: compounds binding control protein streptavidin – biophysical, small-molecule microarray, 635/667 nm fluorescence, artefact control for SMM compound annotation, primary screen (AID 1147).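 Note: signal reflects streptavidin binding to arrayed compounds as a control protein.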 The conditions noted are these: higher = more signal.
Assay [17] in a line: probe aInhba binding on compound microarray – biochemical, small-molecule microarray, 635/667 nm fluorescence, primary screen (AID 1148).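 Note: score merges 667nm spot fluorescence with signal-to-noise for antibody binding to printed compounds.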 The following applies: higher = more signal.
Assay [18] has as its target Torsin-1A (Homo sapiens) (UniProt O14656). Briefly: TOR1A wild-type binding on microarray – cell lysate, small-molecule microarray, lysate, 635/667 nm, primary screen (AID 1149). The following applies: COS7 hTOR1A-WT lysate, 635 nm fluorescence, higher = more signal.
Assay [19] shares this target. Briefly: torsin A mutant lysate binding on microarrays – cell lysate, small-molecule microarray, COS7 lysate, 635/667 nm fluorescence, primary screen (AID 1150).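 Note: score pools 667 nm emission and signal to noise measuring lysate protein binding.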 The conditions noted are these: COS7 hTOR1A mutant lysate, 635 nm fluorescence, higher = more signal.
Assay [20] has as its system Sonic hedgehog protein (Shh). Kind of assay: Sonic hedgehog microarray binding compounds – biochemical, small-molecule microarray, 635/667 nm fluorescence, primary screen (AID 1151).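 Note: Shh protein binding to compounds spotted on small-molecule microarray slides; score combines spot fluorescence intensity with signal-to-noise across triplicate slides.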 The conditions noted are these: 635 nm fluorescence, higher = more signal.

Several values for one entry are separate records, joined by “and”; a condition that tells them apart may be missing. Identical values can stand only once. Activity calls are given as the source filed them. Unless noted, the rule behind the calls is not given here.

Luciferin 4-monooxygenase (Photinus pyralis), sequence (P08659 whole entry, looked up): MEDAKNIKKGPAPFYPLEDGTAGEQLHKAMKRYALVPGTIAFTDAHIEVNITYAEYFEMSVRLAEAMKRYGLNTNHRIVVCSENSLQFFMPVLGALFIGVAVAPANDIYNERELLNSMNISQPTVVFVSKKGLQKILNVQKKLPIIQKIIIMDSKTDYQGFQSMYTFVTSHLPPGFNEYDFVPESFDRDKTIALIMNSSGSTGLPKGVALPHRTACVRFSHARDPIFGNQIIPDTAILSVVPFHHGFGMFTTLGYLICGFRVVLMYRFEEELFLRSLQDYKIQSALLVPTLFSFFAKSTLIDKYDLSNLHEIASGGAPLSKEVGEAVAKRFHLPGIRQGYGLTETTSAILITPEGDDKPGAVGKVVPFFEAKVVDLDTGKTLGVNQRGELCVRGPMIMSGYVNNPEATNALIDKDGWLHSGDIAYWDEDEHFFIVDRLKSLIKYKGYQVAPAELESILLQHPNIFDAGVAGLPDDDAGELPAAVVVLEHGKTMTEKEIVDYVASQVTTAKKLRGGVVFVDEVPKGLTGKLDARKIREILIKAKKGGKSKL
Streptavidin (Streptomyces avidinii), sequence (P22629 whole entry, looked up): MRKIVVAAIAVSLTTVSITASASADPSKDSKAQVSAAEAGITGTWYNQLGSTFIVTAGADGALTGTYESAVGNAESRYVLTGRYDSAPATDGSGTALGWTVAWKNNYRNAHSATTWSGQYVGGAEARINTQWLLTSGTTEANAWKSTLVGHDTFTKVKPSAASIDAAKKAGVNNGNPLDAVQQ
Focal adhesion kinase 1 (Homo sapiens), sequence (Q05397 whole entry, looked up): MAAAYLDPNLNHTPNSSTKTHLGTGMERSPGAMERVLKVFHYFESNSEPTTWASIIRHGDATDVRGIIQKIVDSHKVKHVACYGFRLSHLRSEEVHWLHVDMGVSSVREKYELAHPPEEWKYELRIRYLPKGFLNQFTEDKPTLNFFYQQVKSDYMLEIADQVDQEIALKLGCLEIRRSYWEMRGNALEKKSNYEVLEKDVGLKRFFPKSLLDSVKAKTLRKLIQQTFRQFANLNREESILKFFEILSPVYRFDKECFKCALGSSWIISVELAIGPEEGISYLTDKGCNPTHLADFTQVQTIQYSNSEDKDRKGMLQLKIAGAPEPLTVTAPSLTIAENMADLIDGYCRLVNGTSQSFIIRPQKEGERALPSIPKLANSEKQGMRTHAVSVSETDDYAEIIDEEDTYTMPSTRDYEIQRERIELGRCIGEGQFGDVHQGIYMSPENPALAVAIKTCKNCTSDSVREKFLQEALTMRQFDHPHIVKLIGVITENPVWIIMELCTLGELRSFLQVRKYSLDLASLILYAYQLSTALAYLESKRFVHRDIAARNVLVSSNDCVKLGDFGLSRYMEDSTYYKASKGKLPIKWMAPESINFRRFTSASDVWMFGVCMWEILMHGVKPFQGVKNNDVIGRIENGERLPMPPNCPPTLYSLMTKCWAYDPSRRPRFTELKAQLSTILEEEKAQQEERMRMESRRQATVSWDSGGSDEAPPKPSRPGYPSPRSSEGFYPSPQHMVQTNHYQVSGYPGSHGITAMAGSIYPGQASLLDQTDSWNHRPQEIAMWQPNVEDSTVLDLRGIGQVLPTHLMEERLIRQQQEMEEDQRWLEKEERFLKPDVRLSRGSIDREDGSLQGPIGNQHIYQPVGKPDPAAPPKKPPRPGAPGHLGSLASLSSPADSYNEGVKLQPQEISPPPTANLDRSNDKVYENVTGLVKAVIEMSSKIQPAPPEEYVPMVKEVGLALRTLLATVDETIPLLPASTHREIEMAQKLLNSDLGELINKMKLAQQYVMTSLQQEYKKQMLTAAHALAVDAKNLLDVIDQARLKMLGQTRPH
Fibroblast growth factor 2 (Homo sapiens), sequence (P09038 whole entry, looked up): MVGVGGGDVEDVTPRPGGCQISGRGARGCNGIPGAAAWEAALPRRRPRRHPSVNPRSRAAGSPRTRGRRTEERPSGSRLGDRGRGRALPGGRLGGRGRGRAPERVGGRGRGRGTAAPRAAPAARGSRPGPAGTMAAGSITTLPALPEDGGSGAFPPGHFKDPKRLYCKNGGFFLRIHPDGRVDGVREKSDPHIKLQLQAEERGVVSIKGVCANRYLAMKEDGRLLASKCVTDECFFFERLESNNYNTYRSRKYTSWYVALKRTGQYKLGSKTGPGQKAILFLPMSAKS
Torsin-1A (Homo sapiens), sequence (O14656 whole entry, looked up): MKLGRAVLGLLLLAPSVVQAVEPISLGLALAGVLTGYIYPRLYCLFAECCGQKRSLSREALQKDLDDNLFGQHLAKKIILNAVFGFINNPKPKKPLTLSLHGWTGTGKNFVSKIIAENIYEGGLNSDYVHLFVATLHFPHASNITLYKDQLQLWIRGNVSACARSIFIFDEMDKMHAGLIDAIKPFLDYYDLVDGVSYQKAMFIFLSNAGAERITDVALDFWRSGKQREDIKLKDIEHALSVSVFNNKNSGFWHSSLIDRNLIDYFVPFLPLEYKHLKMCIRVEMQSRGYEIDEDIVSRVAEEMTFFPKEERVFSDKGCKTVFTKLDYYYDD
Follistatin (Homo sapiens), sequence (P19883 whole entry, looked up): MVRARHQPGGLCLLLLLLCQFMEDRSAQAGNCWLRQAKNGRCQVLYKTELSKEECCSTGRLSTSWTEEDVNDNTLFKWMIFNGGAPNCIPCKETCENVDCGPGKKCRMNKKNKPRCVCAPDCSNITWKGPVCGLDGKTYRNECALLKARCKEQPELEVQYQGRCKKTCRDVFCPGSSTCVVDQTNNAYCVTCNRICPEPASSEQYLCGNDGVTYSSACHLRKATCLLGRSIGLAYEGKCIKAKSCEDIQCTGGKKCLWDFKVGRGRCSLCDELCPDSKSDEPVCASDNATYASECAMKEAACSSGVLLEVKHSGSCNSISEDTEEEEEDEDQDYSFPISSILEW

Turning to `COC(=O)C1=C(C)N(Cc2ccccc2)C2=C(C(=O)c3ccccc3)[C@H](c3ccccc3)[C@@](O)(C(=O)OC)C(=O)N2[C@@H]1c1ccccc1`, the composite z-score in assay [1] was 0.326 and -0.476; in [2], 0.477 and 0.778; in assay [3] it was 0.0825 and 1.11; in [4] it was 0.435 and -0.0657; in assay [5] it was 0.526 and 0.424; in assay [6], 0.442 and 0.433. Moreover, the composite z-score in assay [8] is 0.571 and 0.636; in [9] it was 0.419 and -0.0152; in [11] it was 0.0925 and 0.179; in assay [16] it was 0.077 and -0.118; in assay [17] it was 0.0173 and -0.224; in assay [18], 0.0486 and 0.0903. Besides, the composite z-score was 0.483 and -0.0314 in [19]; 0.557 and 0.757 in [20]. In addition, the z-score in assay [7] is 0.722 and 0.241; in assay [10], -1.49 (inactive) and -0.0191 (inactive); in assay [12] it was -2.35 (inactive) and 0.428 (inactive); in [13], -1.1 (inactive) and -0.472 (inactive); in [14], 3.09 (inactive) and -0.989 (inactive); in assay [15] it was 0.415 (inactive) and -1.18 (inactive).

As for `C=CCN(CCCC)C(=O)C1N(CCOCCO)C(=O)C2C(C(=O)O)C3C=CC21O3` (stereo not given), the composite z-score in assay [1] was 1.11 and -1.66; in assay [2], -0.741 and -0.901; in assay [3] it was -0.619 and -0.291; in [4], -1.43 and -0.885; in [5], -0.817 and -1.32; in [6] it was -1.68 and -1.4. Also, the composite z-score in assay [8] was -1.6 and -2.23; in assay [9] it was -0.557 and -0.16; in assay [11] it was -0.978 and -0.38; in assay [16] it was -1.6 and -1.56; in assay [17] it was -0.128 and -0.353; in assay [18] it was -3.18 and -0.099. Besides, the composite z-score in [19] was -2.51 and 2.04; in [20], -1.52 and -1.51. For the same compound, the z-score was -0.409 and -0.724 in assay [7]; 0.694 (inactive) and 0.806 (inactive) in [10]; 0.757 (inactive) and -0.117 (inactive) in [12]; 1.42 (inactive) and 1.2 (inactive) in assay [13]; -0.899 (inactive) and -0.497 (inactive) in assay [14]; -0.327 (inactive) and -0.267 (inactive) in assay [15].

Regarding `CC(CO)N1C(=O)[C@@H]2C3C(=O)OCCC=C[C@H]3OC23C=CCN(c2ccc(Cl)cc2)C(=O)[C@@H]13` (stereo not given in full), the composite z-score in assay [1] is -1.31 and 1.36; in assay [2], -1.31 and -0.0543; in [3], 1.69 and 0.156; in assay [4] it was -0.697 and 0.363; in assay [5], -1.49 and 0.33; in [6], -1.73 and -0.68. Besides, the composite z-score in assay [8] is -1.49 and 0.213; in [9], -0.0757 and 0.684; in assay [11], -0.396 and -0.34; in assay [16], -0.9 and 0.152; in assay [17] it was -0.111 and 0.0541; in [18] it was -1.09 and -1.53. For the same compound, the composite z-score in assay [19] was -2.42 and -1.49; in assay [20], -0.359 and 0.829. Moreover, the z-score in assay [7] was 0.931 and 0.848; in assay [10], -0.593 (inactive) and -0.731 (inactive); in assay [12], -0.666 (inactive) and -0.787 (inactive); in assay [13], 1.06 (inactive) and 0.664 (inactive); in [14] it was 0.187 (inactive) and 0.325 (inactive); in [15] it was -0.613 (inactive) and 0.478 (inactive).

As to `COC(=O)C1=C(C)N(Cc2ccccc2)C2=C3C(=O)N(c4ccccc4)C(=O)[C@@H]3[C@@](O)(C(=O)OC)C(=O)N2[C@@H]1c1ccccc1`, the composite z-score is 0.387 and 0.668 in assay [1]; 0.186 and 1.1 in assay [2]; 0.14 and 0.113 in assay [3]; 0.212 and 0.393 in assay [4]; 0.988 and 0.726 in assay [5]; 1.63 and 0.5 in assay [6]. Moreover, the composite z-score is 0.823 and 0.745 in assay [8]; 0.0882 and 0.764 in assay [9]; 0.297 and 0.678 in [11]; 0.117 and 0.12 in [16]; -0.024 and -0.0313 in [17]; 0.801 and 0.365 in [18]. Besides, the composite z-score in assay [19] is 0.516 and 0.533; in assay [20] it was 0.574 and 0.726. Also, the z-score was 0.895 and 1.76 in assay [7]; -0.471 (inactive) and -1.33 (inactive) in [10]; -0.146 (inactive) and -1.82 (inactive) in [12]; 0.9 (inactive) in assay [13]; 2.72 (inactive) and -0.615 (inactive) in [14]; -0.718 (inactive) and -0.78 (inactive) in assay [15].

Regarding `CC[C@@H]1C(Sc2ccccc2)C(C(=O)O)[C@H](c2ccc(C)cc2)N1S(=O)(=O)c1ccc(C)cc1` (stereo not given in full), the composite z-score is 1.81 and 0.489 in [1]; 1.25 and 1.17 in [2]; 0.994 and 0.704 in [3]; 1.03 in [4]; 0.427 and 0.634 in [5]; -0.375 and -0.193 in assay [6]. In addition, the composite z-score is -0.642 and 0.533 in assay [8]; 0.707 and 0.804 in assay [9]; 0.142 and 0.0997 in assay [11]; 1.46 and 1.59 in [16]; -0.025 and -0.0736 in [17]; 1.19 and 0.429 in [18]. Moreover, the composite z-score in assay [19] is 1.5 and -0.0197; in assay [20], 0.801 and -0.436. The z-score was -0.102 and 0.13 in assay [7]; 0.534 (inactive) and -0.0047 (inactive) in [10]; -0.318 (inactive) and -2.15 (inactive) in [12]; 0.281 (inactive) and 0.139 (inactive) in assay [13]; -0.574 (inactive) and -0.415 (inactive) in [14]; -0.0531 (inactive) and -0.545 (inactive) in assay [15].

Turning to `CC(=O)OC[C@H]1O[C@H](C#CC(C)(C)C)C=C[C@@H]1OC(C)=O`, the composite z-score in [1] worked out at 0.726; in assay [2] it was 0.996; in assay [3] it was 0.589; in assay [4] it was 0.979; in assay [5], 0.418; in assay [6], 0.791. The composite z-score in assay [8] is 1.22; in [9], 0.445; in assay [11], -0.0516; in [16] it was 1.58; in assay [17], -0.0331; in assay [18], 0.835. Further, the figures for the composite z-score in [19] and in assay [20] were -0.392 and 0.953, respectively. Also, the z-score is 0.707 in assay [7]; -1.22 (inactive) in assay [10]; 0.13 (inactive) in [12]; 0.992 (inactive) in assay [13]; -0.162 (inactive) in [14]; 1.35 (inactive) in assay [15].
